Compound activity from PubChem BioAssay.
TDP1 cell CPT: DT40-hTDP1 cell growth loss with CPT; chicken DT40 Tdp1-/-;hTDP1 cells + 20 nM CPT, ATP luminescence, 48 h; 420,000 compounds, 12% hits; AID 686979; Potency, µM (titrated, usually from 46.2 µM), for the others: at the top dose activity change, negative = growth inhibition, usual class: inhibitors; also: potency is read from the fitted curve at half-maximal effect; nearly all actives have a fitted effect of over 55% in size
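Chicken DT40 Tdp1-/- cells complemented with human TDP1, 400 cells/well, exposed to compounds plus 20 nM camptothecin for at least 48 h at 37 C; viability read as ATP content by CellTiter-Glo luminescence.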
HT1080NT lethal: kills 2HG-producing HT-1080-NT fibrosarcoma cells; HT-1080-NT fibrosarcoma viability, CellTiter-Glo ATP luminescence, 48 h; Potency, µM (titrated, usually from 46.1 µM), for the others: top-dose activity, negative = less viability, usual class: cytotoxic; 360,000 compounds, 1.6% hits; AID 686970;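 also: NT is the 2HG producing partner of a matched IDH1 knockdown line; potency is read from the fitted curve at half-maximal effect; 0% = DMSO-treated cells and -100% = media-only wells without cells; nearly all actives have a fitted effect of over 55% in size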
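750 cells/well, RPMI + 5% FBS; 2 h settle, compound pin-transfer, 48 h at 37 degrees C. CellTiter-Glo 10 min RT, luminescence. Normalized to DMSO and media-only wells.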
uPA generation: blocks generation of uPA at the cell surface; cell surface uPA generation assay, qHTS; Potency, µM (series often up to 38.3 µM), inactives show at the highest dose activity change, negative = inhibition, most hits filed as inhibitors; AID 540303; 330,000 compounds, 0.31% hits; active = well fitted inhibition curve with a large enough effect; inconclusive = small, poorly fitted or top-dose-only effect; inactive = no such curve, though single readings can be large or run the other way; tested in mouse RAW 264.7 cells; also: potency is read from the fitted curve at half-maximal effect; nearly all actives have a fitted effect of over 55% in size
HT1080 IDH1KD tx: kills HT-1080 cells with IDH1 knockdown; Potency, µM (highest dose often 46.1 µM), inactives show at the highest dose activity, negative = toxicity, actives largely listed as cytotoxic; 360,000 compounds, 2% hits; HT-1080 IDH1 knockdown viability, ATP luminescence, 48 h; AID 686971;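 also: potency is read from the fitted curve at half-maximal effect; 0% = DMSO wells and -100% = cell-free medium wells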
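% activity derives from luminescence (CellTiter-Glo), normalised to DMSO and no-cell wells. HT-1080-IDH1KD cells, 750/well, had 48 h compound exposure at 37 °C.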
DT40 TDP1 no CPT: qHTS for Inhibitors of human tyrosyl-DNA phosphodiesterase 1 (TDP1): qHTS in cells in absence of CPT; DT40 Tdp1-/- hTDP1 cells, no CPT, ATP luminescence, 48 h; Potency, µM (titrated, usually from 46.2 µM), for the others: at the top dose activity change, negative = growth inhibition, most hits filed as inhibitors; 420,000 compounds, 15% hits; AID 686978, 2013; also: potency is read from the fitted curve at half-maximal effect; nearly all actives have a fitted effect of over 55% in size
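Chicken DT40 Tdp1-/- cells stably complemented with human TDP1 were seeded at 400 cells/well with DMSO in place of 20 nM camptothecin. After compound pinning, cells grew at least 48 hr at 37 °C; viability read by CellTiter-Glo luminescence.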
IL-1B inflam inh: blocks inflammasome-driven IL-1 beta release. THP-1 LPS/ATP IL-1B secretion, AlphaLISA, 16 h; stronger effect = lower value. activity change, % at 57.5 µM. 360,000 compounds, 4.7% hits; in the data active = activity change below about -50%; inconclusive = mostly about -30% to -49%
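Secreted IL-1B measured by AlphaLISA bead assay after 16 h compound exposure of THP-1 cells; compounds (final up to 57.5 uM) added 1 h before LPS (250 ng/mL) and ATP (1.25 mM) stimulation; lower signal means less secretion.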
Starred values were filed as active, the others as inactive; ? = inconclusive; . = not tested or not shown; [ ] = another dose, or the depositor's remark. Rows were chosen to be rich in hits. Some 19% of all compounds tested hit in one or more screens of this group. Unless noted, calls follow the shape of the dose curve; as a rule, active = well fitted curve in the direction sought with a large enough effect; inconclusive = small, poorly fitted or top-dose-only effect, or another doubt; inactive = no such curve, though single readings can be large; an effect the other way counts as inactive or inconclusive. Unless noted, % is scaled to controls: 0 for no effect and ±100 for the full control effect.

SMILES	TDP1 cell CPT	HT1080NT lethal	uPA generation	HT1080 IDH1KD tx	DT40 TDP1 no CPT	IL-1B inflam inh
CCCN1CCN(C(=O)C(C)n2nc(C)c3sc4ccccc4c3c2=O)CC1 (stereo not drawn)	?	-4%	1%	-8%	18µM*	-8
Cc1csc(Nc2ccc(C(=O)O)cc2)n1	3%	17%	-6%	-6%	-1%	-4
COc1cnc(-c2ccccn2)nc1Sc1ccccc1Cl	1.5µM*	?	-2%	-29%	1µM*	44
CN1CCN(C(=O)c2cccn(Cc3c(Cl)cccc3Cl)c2=O)CC1	6%	4%	6%	1%	-23%	5
CCOC(=O)c1c(C)[nH]c(CCC(=O)NCc2ccc(N(C)C)cc2)c1C	?	.	.	.	18µM*	.
CCN(CC)C(=O)c1ccc(COc2ccccc2Cl)o1	-20%	6%	2%	-9%	16µM*	-12
Cc1nn(Cc2ccccc2)c2c1C(c1ccc(Cl)cc1)C(C#N)=C(N)O2 (stereo not drawn)	18µM*	-25%	-23%	?	21µM*	12
Fc1cc(NC(=S)NCc2ccc(CNC(=S)Nc3ccc(Cl)c(F)c3)cc2)ccc1Cl	?	-26%	?	-22%	13µM*	21
COc1ccc(Nc2cc(C)nc3c(C)cccc23)cc1OC	-24%	-22%	-6%	?	-42%	?
O=C(NCCCn1ccnc1)C(=O)NCC(c1cccnc1)N1CCN(c2ccccc2)CC1 (stereo not drawn)	-7%	14%	-6%	-1%	-3%	-8
Cc1nc2nc(SCC(=O)NC(C)c3ccccc3)nn2c(C)c1Cc1c(F)cccc1Cl (stereo not drawn)	23µM*	.	.	.	16µM*	.
CC(C)(C)C1=CC(O)(c2ccccc2)C=C(C(C)(C)C)C1=O	?	-27%	-6%	-14%	?	6
CCOc1cccc(N(C(=O)Cc2cccs2)C(C(=O)NC2CCCCC2)c2cccn2C)c1 (stereo not drawn)	16µM*	-19%	-6%	?	16µM*	-1
COC(=O)[C@]12CCCCC=C1N(CCc1ccc(OC)c(OC)c1)C(=O)[C@H](CC(=O)NCCCCc1ccccc1)C2	21µM*	?	.	?	16µM*	?
C(=C\c1nc2ccccc2[nH]1)/c1ccccc1	15µM*	18µM*	?	18µM*	16µM*	-9
Cc1nc2c(-c3ccc(F)cc3)cnn2c(N)c1-c1ccccc1	?	?	3.2µM*	?	?	-73*
NC(=O)c1cc2ccncc2c2ccccc12	13µM*	-12%	-7%	-8%	6.5µM*	?
Cc1ccc(C)c(NS(=O)(=O)c2cc(C(=O)NCc3ccccn3)ccc2C)c1	?	-2%	5%	-8%	29µM*	-3
COc1ccc(N/C=C(\C#N)S(=O)(=O)c2ccc(Cl)cc2)c(OC)c1	-9%	0%	-1%	-8%	-22%	5
O=C(COc1ccc(C(=O)c2ccccc2)cc1)NC1CCCCC1	-6%	2%	8%	12%	-18%	13
Cn1nnnc1SCC(=O)Nc1nc(-c2ccccc2)c(-c2ccccc2)o1	?	-20%	-9%	-24%	?	-9
O=C(c1c[nH]c(C(=O)C(Cl)(Cl)Cl)c1)c1ccccc1F	?	-5%	2%	0%	?	0
CC1CN(C(=O)CCNS(=O)(=O)c2ccc(Br)cc2)CC(C)O1 (stereo not drawn)	7%	4%	2%	3%	1%	7
Clc1nc(NCc2ccco2)c2ccccc2n1	?	.	.	.	7.1µM*	.
Cc1ccnc(NC(=O)C(C)n2cc([N+](=O)[O-])cn2)c1 (stereo not drawn)	32%	-2%	4%	6%	25%	-11
SMILES	TDP1 cell CPT	HT1080NT lethal	uPA generation	HT1080 IDH1KD tx	DT40 TDP1 no CPT	IL-1B inflam inh
C[C@@H]1COC(=O)[C@@H](CC(=O)OC(C)(C)C)C/C=C\C[C@H](CC(=O)N(CCO)Cc2ccccc2)C(=O)N1	?	16%	5%	18%	?	17
CC(=O)c1ccc(NC(=O)c2cc(C3CC3)nc3c2c(C)nn3-c2ccc(C)cc2)cc1	-25%	.	.	.	-27%	.
CCCNC(=O)c1cc(C2CCCCN2C(=O)OCC(C)C)on1 (stereo not drawn)	-25%	-1%	.	16%	-26%	9
CCN(CC(=O)NCc1cccs1)C(=O)CCC(=O)c1ccc(C)cc1	7%	8%	-1%	0%	-7%	3
Cc1ccc(NC(=O)c2cccc3cccnc23)cc1	?	-8%	1%	-1%	18µM*	-10
Cc1cc(C)n2nc(-c3sccc3-n3cccc3)cc2n1	?	8%	-1%	10%[9.24 µM]	?	-20
Cc1ccc(NC(=S)/N=C(\N)Nc2nc(C)c3cc(C)ccc3n2)c(C)c1	21µM*	-12%	-12%	?	12µM*	-17
COc1ccc(C2=CC(c3sccc3C)n3nnnc3N2)cc1 (stereo not drawn)	-30%	-5%	0%	-1%	-29%	14
CON(C)C(=O)CCN(C(=O)OC(C)(C)C)c1ccccc1	-16%	11%	9%	2%	-17%	-4
CN1CCN(C(=O)C(=O)c2cn(CC(=O)N3CCOCC3)c3ccccc23)CC1	-2%	3%	.	5%	-23%	-22
O=C(O)/C=C/C(=O)Nc1cccnc1	6%	?	-5%	19%	-2%	19
COc1cccc(CN2CCC(C(=O)NC(C)c3cccc4ccccc34)CC2)c1 (stereo not drawn)	23µM*	?	.	?	16µM*	?
O=C(CN1C(=O)NC2(CCCCC2)C1=O)N1CCN(S(=O)(=O)/C=C/c2ccccc2)CC1	-11%	1%	13%	15%	-8%	-8
CS(=O)(=O)N1N=C(c2cccs2)CC1c1ccc(Cl)o1 (stereo not drawn)	6%	3%	-23%	-2%	?	-21
CC(=O)Nc1ccccc1OCc1cc(=O)n2c(C)csc2n1	-17%	.	.	.	?	.
CCCOc1ccc(C(=O)Nc2cc3c(cc2N2CCCCC2)n(C)c(=O)n3C)cc1	-4%	.	.	.	-5%	.
O=C(NCCN1CCCC1)c1ccc2c(c1)N(Cc1cccc(Cl)c1)C(=O)c1ccccc1S2(=O)=O	?	-20%	?	?	5%	-8
COc1cc(C#Cc2c(-c3cncn3C)n(C)c3ccc(-c4ccc(OC)nc4)cc23)cc(OC)c1	16µM*	-22%	8%	-7%	?	-11
